Source: PubChem BioAssay AID1159580 (chemical genetic matrix, 2015)
“And” between values parts separate entries of the source, which are not always exact repeats. Equal entries are not always repeated. About 2,000 (36%) of roughly 5,500 compounds were called active. Not shown: some 18% with an inconclusive outcome. No stated cut-off is given here; in the data, active means normalized growth mostly below about 0.91 (no sharp cut-off); inconclusive means no clear call, values can overlap the other calls; inactive means mostly above about 0.92. Some of the results follow.

Experiment: chemical genetic growth profiling, strain panel (AID 1159580);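 further: tested at 20 µM; growth read once vehicle control cultures reached saturation at 30 °C; 1 = growth at the plate median or of vehicle wells; lower values mean less growth of the strain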
Conditions: S. cerevisiae deletion strains, growth OD

Measured: normalized growth

N#Cc1c(Cl)cccc1Cl
inactive: locus YAL013W, strain DEP1, hits give low values 1.01 | locus YAL021C, strain ccr4, hits give low values 1.01 | locus YAL026C, strain drs2, hits give low values 0.988 | locus YAL030W, strain snc1, hits give low values 0.979 | locus YBL061C, strain skt5, hits give low values 0.979 | locus YBR009C, strain hhf1, hits give low values 0.959 | locus YBR021W, strain FUR4, hits give low values 1.02 | locus YBR023C, strain chs3, hits give low values 0.981 | locus YBR171W, strain sec66, hits give low values 0.982 | locus YBR229C, strain ROT2, hits give low values 1.01 | locus YBR231C, strain swc5, hits give low values 0.98 | locus YBR279W, strain paf1, hits give low values 0.983 | locus YCL011C, strain gbp2, hits give low values 0.954 | locus YCL016C, strain dcc1, hits give low values 0.983 | locus YCL029C, strain bik1, hits give low values 1.01 | locus YCL069W, strain vba3, hits give low values 0.98 | locus YCR088W, strain abp1, hits give low values 0.985 | locus YDL005C, strain med2, hits give low values 0.977 | locus YDL035C, strain GPR1, hits give low values 1.01 | locus YDL040C, strain nat1, hits give low values 0.991 | locus YDL074C, strain BRE1, hits give low values 1.03 | locus YDL101C, strain DUN1, hits give low values 1.01 | locus YDL134C, strain PPH21, hits give low values 1 | locus YDL185W, strain tfp1, hits give low values 1.01 | locus YDL192W, strain arf1, hits give low values 1.01 | locus YDR001C, strain nth1, hits give low values 0.977 | locus YDR069C, strain doa4, hits give low values 0.983 | locus YDR101C, strain arx1, hits give low values 1.01 | locus YDR137W, strain rgp1, hits give low values 1.01 | locus YDR150W, strain NUM1, hits give low values 1.01 | locus YDR159W, strain sac3, hits give low values 0.995 | locus YDR162C, strain NBP2, hits give low values 1.01 | locus YDR195W, strain ref2 0.991 | locus YDR297W, strain sur2, hits give low values 0.972 | locus YDR318W, strain mcm21, hits give low values 1.01 | locus YDR334W, strain swr1, hits give low values 0.952 | locus YDR335W, strain msn5, hits give low values 0.977 | locus YDR388W, hits give low values 1.01 | locus YDR392W, strain spt3, hits give low values 1 | locus YDR502C, strain sam2, hits give low values 1.01 | locus YEL003W, strain gim4, hits give low values 0.969 | locus YEL037C, strain rad23, hits give low values 0.981 | locus YEL061C, strain CIN8 (second series), hits give low values 0.98 | locus YEL061C, strain CIN8, hits give low values 1.01 | locus YER015W, strain faa2, hits give low values 0.98 | locus YER016W, strain bim1, hits give low values 0.979 | locus YER110C, hits give low values 1 | locus YER111C, strain swi4, hits give low values 0.965 | locus YER155C, strain BEM2 (second series), hits give low values 0.975 | locus YER155C, strain BEM2, hits give low values 1.01 | locus YER167W, strain BCK2, hits give low values 1.01 | locus YFR010W, strain ubp6, hits give low values 0.98 | locus YGL078C, strain dbp3, hits give low values 1.01 | locus YGL086W, strain mad1, hits give low values 1.01 | locus YGL167C, strain pmr1, hits give low values 0.978 | locus YGL173C, strain kem1, hits give low values 0.99 | locus YGL227W, strain vid30, hits give low values 0.974 | locus YGL240W, strain doc1, hits give low values 0.965 | locus YGL248W, strain PDE1, hits give low values 1 | locus YGL253W, strain hxk2, hits give low values 0.987 | locus YGR078C, strain PAC10, hits give low values 1.01 | locus YGR135W, strain pre9, hits give low values 1.01 | locus YGR229C, strain SMI1, hits give low values 1.02 | locus YGR252W, strain gcn5, hits give low values 1.09 | locus YHR013C, strain ard1, hits give low values 1.02 | locus YHR027C, strain rpn1, hits give low values 0.977 | locus YHR030C, strain SLT2, hits give low values 1.02 and 0.941 | locus YHR079C, strain IRE1 (second series), hits give low values 1.01 | locus YHR079C, strain IRE1, hits give low values 0.965 | locus YHR094C, strain hxt1, hits give low values 1.01 | locus YHR129C, strain ARP1, hits give low values 1.01 | locus YHR142W, strain chs7, hits give low values 0.976 | locus YHR200W, strain rpn10, hits give low values 1.01 | locus YIL066C, strain RNR3, hits give low values 1.04 | locus YIL073C, strain SPO22, hits give low values 1.03 | locus YIL125W, strain kgd1, hits give low values 1.01 | locus YIR030C, strain dcg1, hits give low values 1.02 | locus YJL092W, strain hpr5, hits give low values 0.976 | locus YJL095W, strain BCK1 (second series), hits give low values 0.997 | locus YJL095W, strain BCK1, hits give low values 0.999 and 0.941 | locus YJL115W, strain asf1, hits give low values 0.959 | locus YJL129C, strain trk1, hits give low values 0.976 | locus YJL134W, strain LCB3, hits give low values 1.01 | locus YJL154C, strain vps35, hits give low values 0.978 | locus YJL164C, strain tpk1, hits give low values 0.996 | locus YJL166W, strain qcr8, hits give low values 0.978 | locus YJL168C, strain set2, hits give low values 1.01 | locus YJL187C, strain SWE1 (second series), hits give low values 1.01 | locus YJL187C, strain SWE1, hits give low values 0.988 | locus YJR043C, strain POL32, hits give low values 1.02 | locus YJR066W, strain TOR1, hits give low values 0.936
